In PubChem BioAssay (NCATS):
Results filed as inconclusive are left out. Entries that show only a call come without a potency. The source made the active and inactive calls. Calls follow the shape of the dose curve; as a rule, active = well fitted inhibition curve with a large enough effect; inconclusive = small, poorly fitted or top-dose-only effect; inactive = no such curve, though single readings can be large or run the other way.

Tested on: Zika virus NS2B-NS3 protease (linked construct)
Assay: Primary screen NINDS Rhodamine qHTS for Zika virus inhibitors (AID 1347160); also: nearly all actives have a fitted effect of over 55% in size
Conditions: purified NS2B-NS3 protease, Rhodamine110 substrate fluorescence; series mostly up to 33.1 µM
How it was run: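 In 10 mM Tris-HCl pH 8.0 containing 0.01% Tween 20, linked NS2B-NS3 protease (25 nM final) is exposed to test compounds for 15 min. Cleavage of 1.5 microM Rhodamine110 substrate is tracked by fluorescence over 15 min.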

Compound	Potency
CC(=O)[C@@H]1C[C@H](C(C)(C)O[C@@H]2O[C@H](CO)[C@@H](O)[C@H](O)[C@H]2O)CC[C@@]2(CO)OC(=O)C[C@@H]12	inactive
OC[C@@]1(O)CO[C@@H](OC[C@H]2O[C@@H](Oc3ccccc3)[C@H](O)[C@@H](O)[C@@H]2O)[C@@H]1O	inactive
C/C=C1\[C@H](O[C@@H]2O[C@H](CO)[C@@H](O)[C@H](O)[C@H]2O)OC=C(C(=O)OCCc2ccc(O)cc2)[C@H]1CC(=O)OCCc1ccc(O)cc1	inactive
C[C@]12CCC[C@](C)(C(=O)O)C1CCC13CC(CO)C(CCC12)C3 (some centres undefined)	inactive
CC1=CC[C@@]2(C)CC[C@@](O)(C(C)C)[C@@H]2[C@@H](O)C1	inactive
COc1cc(O)cc2c1C(=O)OC(C)C2 (centres undefined)	inactive
COc1ccc(/C=C/C(=O)O[C@@H]2[C@@H](O)[C@@H](O)[C@H](O[C@H]3[C@@H]4C=CO[C@@H](O[C@@H]5O[C@H](CO)[C@@H](O)[C@H](O)[C@H]5O)[C@@H]4[C@@]4(CO)O[C@@H]34)O[C@H]2C)cc1	inactive
C/C=C(/C)C(=O)OC1C(OC(C)=O)C23C(O)OC4(CCC5C6(C)CCC(OC7OC(C(=O)O)C(O)C(OC8OC(CO)C(O)C(O)C8OC8OC(C)C(O)C(O)C8OC8OCC(O)C(O)C8O)C7OC7OC(CO)C(O)C(O)C7O)C(C)(C)C6CCC5(C)C4(C)CC2OC(C)=O)C3CC1(C)C (centres undefined)	inactive
O=C(Nc1ccn(Cc2c(F)cccc2C(F)(F)F)n1)c1c(F)cccc1F	inactive
COc1cccc(C(=O)NCCNc2nc3cc(C)cc(C)c3cc2C#N)c1	inactive
COC(=O)C1=C[C@@H](O)[C@@H](O)[C@H](O[C@@H]2O[C@H](CO)[C@@H](O)[C@H](O)[C@H]2OC(=O)/C=C/c2ccccc2)C1	inactive
C=C(COC(=O)C(C)C)C1Oc2cc(C(C)=O)ccc2C1OC(=O)C(C)C (centres undefined)	inactive
CC1=CC(=O)CC(C)(C)[C@@]1(O)/C=C/C(C)O[C@@H]1O[C@H](CO)[C@@H](O)[C@H](O)[C@H]1O (some centres undefined)	inactive
Cc1nc2cc(-c3cc(F)cc(C#N)c3)ccc2s1	inactive
CCN=C1N[C@@H]2[C@@H](O)[C@H](O)[C@@H](CO)O[C@@H]2S1	inactive
C/C=C(\C)C(=O)OC1C2(O)CC3=C4CC(=O)OC(c5ccoc5)C4(C)CCC3C(C)(C2=O)C(C(OC(C)=O)C(=O)OC)C1(C)C (centres undefined)	inactive
C[C@@H]1CC[C@]2(C(=O)O[C@@H]3O[C@H](CO[C@@H]4O[C@H](CO)[C@@H](O[C@@H]5O[C@@H](C)[C@H](O)[C@@H](O)[C@H]5O)[C@H](O)[C@H]4O)[C@@H](O)[C@H](O)[C@H]3O)CC[C@]3(C)C(=CCC4[C@@]5(C)C[C@@H](O)[C@H](O)[C@@](C)(CO)C5CC[C@]43C)C2[C@H]1C (some centres undefined)	inactive
CC1=C2CC(=O)C(C)CC/C=C(\C)CC2OC1=O (centres undefined)	inactive
CC(=O)OC1C(CO)OC(O[C@H]2[C@H](OC(=O)[C@]34CCC(C)(C)C[C@H]3C3=CCC5[C@@]6(C)CC[C@H](O[C@@H]7O[C@H](C(=O)O)[C@@H](O)[C@H](O[C@@H]8OC[C@@H](O)[C@H](O)[C@H]8O)[C@H]7O[C@@H]7O[C@H](CO)[C@H](O)[C@H](O)[C@H]7O)[C@@](C)(C=O)C6CC[C@@]5(C)[C@]3(C)C[C@H]4O)O[C@H](C)[C@H](OC3OC(C)C(OC4OCC(O)C(O)C4O)C(O)C3O)[C@@H]2O)C(O)C1O (some centres undefined)	inactive
CS(=O)(=O)c1ccccc1N1CCN(c2nc3c(c(=O)[nH]2)CSCC3)CC1	inactive

Compound	Potency
C[C@@H]1O[C@@H](O[C@H]2[C@H](OC(=O)[C@]34CCC(C)(C)C[C@H]3C3=CCC5[C@@]6(C)C[C@@H](O)[C@@H](O[C@@H]7O[C@H](CO)[C@@H](O)[C@H](O)[C@H]7O)[C@@](C)(CO)C6[C@H](O)C[C@@]5(C)[C@]3(C)CC4)OC[C@H](O)[C@@H]2O)[C@H](O)[C@H](O[C@@H]2OC[C@](O)(CO)[C@H]2O)[C@H]1O[C@@H]1OC[C@@H](O)[C@H](O[C@H]2O[C@H](C)[C@@H](O)[C@H](O)[C@@H]2O)[C@H]1O (some centres undefined)	inactive
CC(C)=CCC[C@](C)(O[C@@H]1O[C@H](CO[C@@H]2OC[C@H](O)[C@H](O)[C@H]2O)[C@@H](O)[C@H](O)[C@H]1O)[C@H]1CC[C@]2(C)[C@@H]1[C@H](O)C[C@@H]1[C@@]3(C)CC[C@H](O[C@@H]4O[C@H](CO)[C@@H](O)[C@H](O)[C@H]4O[C@@H]4O[C@H](CO)[C@@H](O)[C@H](O)[C@H]4O)C(C)(C)[C@@H]3CC[C@]12C	inactive
Cc1c(NC(=O)N2CCOCC2)ccc2c1c1ccccc1n2C(C)C	inactive
C#CCCCn1cc(-c2cccc3c2N[C@@H](C)CC(=O)N3)cn1	inactive
O=C(/C=C/c1ccc(O)cc1)OCC1OC(O)C(OC2OC(CO)C(O)C(O)C2O)C(O)C1O (centres undefined)	inactive
C[C@H]1[C@H](C)CC[C@]2(C(=O)O)CC[C@]3(C(=O)O)C(=CCC4[C@@]5(C)CC[C@H](O[C@@H]6O[C@@H](C)[C@H](O)[C@@H](O)[C@H]6O)C(C)(C)C5CC[C@]43C)[C@H]12 (some centres undefined)	inactive
NC1=NC2(c3cc(NC(=O)c4ccc(F)cn4)ccc3F)COCC2CS1 (centres undefined)	inactive
CC(=O)O[C@H]1C[C@@H](O)C(C)(C)C2C[C@@H](OC(C)=O)[C@]3(C)C(CC[C@@]4(C)[C@H](c5ccoc5)OC(=O)[C@H]5O[C@]543)[C@]21C (some centres undefined)	inactive
C[C@H]1[C@H](C)CC[C@]2(C(=O)OC3OC(CO)C(O)C(O)C3O)CC[C@]3(C(=O)O)C(=CCC4[C@@]5(C)CC[C@H](O[C@@H]6O[C@@H](C)[C@H](OC7OC(CO)C(O)C(O)C7O)[C@@H](O)[C@H]6O)C(C)(C)C5CC[C@]43C)[C@H]12 (some centres undefined)	inactive
CCC(C)C1NC(=O)C2C(C)CCN2C(=O)C(CC(O)CO)OC(=O)CCNC(=O)C(C)N(C)C(=O)C(C(C)C)N(C)C1=O (centres undefined)	inactive
C=CC(C)(O)CC/C=C(\C)C(=O)O[C@@H]1[C@@H](O)[C@H](OC(C)(C=C)CC/C=C(\C)C(=O)O)O[C@H](CO)[C@H]1OC(=O)/C(C)=C/CCC(C)(O)C=C (some centres undefined)	inactive
CC(C)(O)/C=C/C(=O)[C@](C)(O)[C@H]1[C@H](O)C[C@@]2(C)[C@@H]3CC=C4[C@@H](C=C(O[C@@H]5O[C@H](CO)[C@@H](O)[C@H](O)[C@H]5O)C(=O)C4(C)C)[C@]3(C)C(=O)C[C@]12C	inactive
Cc1cccc(NC(=O)CN2CCC(c3ccccn3)CC2)c1	inactive
C=CC(C)(CCC=C(C)C)O[C@@H]1O[C@H](CO)[C@@H](O)[C@H](O)[C@H]1O (some centres undefined)	inactive
C=CC(C)(O)C1CC2C3(C)CCCC(C)(C)C3C(O)C(O)C2(C)O1 (centres undefined)	inactive
C=CCC1=C[C@]2(OC)[C@H](C)[C@@H](c3ccc(OC)c(OC)c3)O[C@]2(OC)CC1=O	inactive
CC/C=C\[C@H](O)[C@H](O)C1=C(C)C(=O)[C@]2(O1)C(=O)N[C@@](O)(C(=O)c1ccccc1)[C@@H]2O	inactive
C[C@H]1[C@@H](O)[C@H](O)C2[C@]3(C)C([C@@H](O)[C@H]4OC(=O)[C@@H]1[C@@]24C)[C@](C)(O)C=C[C@H]3O[C@@H]1O[C@H](CO)[C@@H](O)[C@H](O)[C@H]1O (some centres undefined)	inactive
C=C1C(OC(C)=O)CCC2(C)CC3(O)OC(=O)C(C)=C3CC12 (centres undefined)	inactive
